Assay results as given in PubChem BioAssay (NCATS).
“And” between values parts separate entries of the source, which are not always exact repeats. Equal entries are not always repeated. Records with an inconclusive call do not appear. Where a call stands in place of a potency, no number is given. The source made the active and inactive calls. Unless noted, calls come from the whole dose curve; as a rule, active = well fitted curve in the direction sought with a large enough effect; inconclusive = small, poorly fitted or top-dose-only effect, or another doubt; inactive = no such curve, though single readings can be large; an effect the other way counts as inactive or inconclusive.

Tests used:
[1] = Cell Viability - Jurkat (AID 426;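 active = dose-dependent loss of cell ATP signal giving a full or clear fitted curve, ranked by lower potency value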; note: potency is the fitted concentration of half-maximal effect); details: qHTS
Summary of the method: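 Jurkat (clone E6-1, human T-cell leukemia) cells, 5000/well in complete medium, were exposed to compound for 40 hr at 37 °C. Viability was read as intracellular ATP by CellTiter-Glo luminescence; AC50 came from Hill fits of concentration-response data.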

[2] = Cell Viability - Hek293 (AID 427;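 active = compounds whose dose-response curve shows a full or clear partial loss of cell viability, called from curve shape rather than a numeric limit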;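 note: potency is the fitted concentration of half-maximal effect; cells exposed to compound for 40 hours at 37 °C before reading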); details: qHTS
Summary of the method: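 HEK293 cells in complete medium were exposed to compound for 40 hr at 37 °C, then cellular ATP was read by CellTiter-Glo luminescence. Data were normalized to DMSO (basal) and 100 uM tamoxifen (100% inhibition), and AC50 came from Hill fits.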

[3] = Cell Viability - N2a (AID 540); details: N2a mouse neuroblastoma cell viability; at 92.2 µM (top of the series); note: nearly all actives have a fitted effect of over 45% in size
Summary of the method: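 Mouse neuroblastoma N2a cells (1500/well) were preincubated 5 hr at 37 °C, then exposed to compounds for 40 hr at 37 °C in complete medium. Viability was read as intracellular ATP by CellTiter-Glo luminescence; AC50 from Hill fits.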

[4] = Cell Viability - H-4-II-E (AID 543); details: H-4-II-E rat hepatoma viability; series mostly up to 92.2 µM; note: nearly all actives have a fitted effect of over 35% in size
Summary of the method: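 Rat hepatoma H-4-II-E cells (1500/well) were plated, incubated 5 hr at 37 °C, then exposed to compounds for 40 hr at 37 °C. Cellular ATP was read by CellTiter-Glo luminescence; AC50 came from Hill-equation fits of concentration-response data.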

[5] = Cellular Toxicity (caspase-3) HepG2 (AID 654); details: HepG2 caspase-3 activation, luminescence, 0% = DMSO only, 100% = tamoxifen; series mostly up to 92.2 µM;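 note: cells exposed to compound for 16 hours before reading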
Summary of the method: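 HepG2 cells (1500/well) in complete medium were treated with compounds for 16 hr at 37 °C. Caspase-3/7 activity was then read as luminescence from peptide-aminoluciferin cleavage. AC50 came from Hill fits, normalized to DMSO and 100 uM tamoxifen.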

[6] = Cellular Toxicity (caspase-3) Hek293 (AID 664); details: HEK293 caspase-3 activation, DMSO = 0%, 100 µM tamoxifen = 100%; series mostly up to 92.2 µM;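 note: cells exposed to compound for 16 h at 37 °C before readout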
Summary of the method: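 HEK293 cells were exposed to compounds in complete medium for 16 hr at 37 °C, then caspase-3/7 activity was read by Caspase-Glo 3/7 luminescence after 20 min at room temperature. Data normalized to DMSO and 100 uM tamoxifen; AC50 from Hill fits.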

[7] = Cellular Toxicity (caspase-3) NIH 3T3 (AID 666); details: NIH 3T3 caspase-3 activation, apoptosis/toxicity, 0% DMSO, 100% is 100 µM tamoxifen; series mostly up to 92.2 µM;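 note: caspase signal read after 16 h compound exposure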
Summary of the method: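 Mouse NIH 3T3 fibroblasts (1000 cells/well) were treated with compound for 16 hr at 37°C in complete medium; caspase-3/7 activity was read by Caspase-Glo luminescence. Normalized to DMSO and 100 uM tamoxifen; AC50 from Hill fits.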

[8] = MultiTox-Fluor Cytotoxicity Assay - LYMP1-001 - Dead Cells (AID 946); details: LYMP1-001 lymphoblastoid cells, dead-cell protease fluorescence; series mostly up to 92.2 µM
Summary of the method: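 LYMP1-001 lymphoblastoid cells (2500/well) treated 16 h at 37 C. Dead-cell protease cleavage of bis-AAF-R110 read at Ex/Em 485/520. Normalized to DMSO and 15 uM tetraoctylammonium bromide; AC50 from Hill fits.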

[9] = Cell Viability - LYMP1-002 - Assay at 16 hr (AID 948); details: LYMP1-002 lymphoblastoid cell viability; series mostly up to 92.2 µM
Summary of the method: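 Seed 2500 LYMP1-002 cells per well in complete medium and hold 5 hr at 37 C. Add compound across a concentration series and incubate 16 hr at 37 C. Add CellTiter-Glo, wait 30 min at room temperature, read luminescence.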

[10] = MultiTox-Fluor Cytotoxicity Assay - LYMP1-002 - Live Cells (AID 955); details: LYMP1-002 lymphoblastoid live-cell protease fluorescence viability; series mostly up to 46.1 µM
Summary of the method: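 Human lymphoblastoid LYMP1-002 cells, 2500/well in complete medium, rested 5 hr at 37 C, then exposed to compounds for 16 hr at 37 C. Live-cell protease cleavage of GF-AFC read by fluorescence (Ex/Em 405/510) after 60 min at room temperature; AC50 from Hill fits.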

[11] = MultiTox-Fluor Cytotoxicity Assay - LYMP1-003 - Dead Cells (AID 961); details: LYMP1-003 lymphoblastoid cells, dead-cell protease fluorescence; series mostly up to 92.2 µM; note: nearly all actives have a fitted effect of over 70% in size
Summary of the method: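 LYMP1-003 human lymphoblastoid cells (2500/well) exposed to compound 16 h at 37 C in complete medium; dead-cell protease read with bis-AAF-R110 fluorescence (Ex/Em 485/520) after 60 min at room temperature. Normalized to DMSO and 15 uM tetraoctylammonium bromide; AC50 from Hill fit.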

[12] = Cell Viability - LYMP1-003 - Assay at 40 hr (AID 964); details: LYMP1-003 lymphoblastoid viability; series mostly up to 92.2 µM; note: nearly all actives have a fitted effect of over 60% in size
Summary of the method: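 Human lymphoblastoid LYMP1-003 cells, 2500/well in complete medium, rested 5 hr at 37 C, then exposed to compounds for 40 hr at 37 C. Viability read as intracellular ATP by CellTiter-Glo luminescence; AC50 from Hill fits of concentration-response data.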

[13] = Cell Viability - LYMP2-025 (AID 976); details: LYMP2-025 lymphoblastoid cell viability; series mostly up to 92.2 µM
Summary of the method: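 Human lymphoblastoid LYMP2-025 cells (2500/well) were pre-incubated 5 hr at 37 C, then treated with compounds for 24 hr at 37 C in complete medium. Viability was read as intracellular ATP by CellTiter-Glo luminescence; AC50 from Hill fits.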

[14] = Cell Viability - LYMP2-006 (AID 978); details: LYMP2-006 lymphoblastoid cell viability, qHTS; series mostly up to 92.2 µM; note: nearly all actives have a fitted effect of over 60% in size
Summary of the method: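 Cells are seeded at 2500 per well and rested 5 hr at 37 C. Compounds are added across a concentration series for 24 hr at 37 C, after which ATP is quantified by luciferase luminescence.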

[15] = Cell Viability - LYMP2-008 (AID 980); details: LYMP2-008 lymphoblastoid cell viability, qHTS; series mostly up to 92.2 µM; note: nearly all actives have a fitted effect of over 60% in size
Summary of the method: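 Human lymphoblastoid cells (2500/well) were plated, held 5 hr at 37 C, then exposed to compounds for 24 hr at 37 C in complete medium. Intracellular ATP was read by CellTiter-Glo luminescence; AC50 from Hill-fitted concentration-response.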

[16] = Cell Viability - LYMP1-002 - Assay at 24 hr (AID 993); details: LYMP1-002 lymphoblastoid cells viability; series mostly up to 92.2 µM
Summary of the method: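 Human lymphoblastoid LYMP1-002 cells, 2500/well in complete medium, were treated with compounds for 24 h at 37 C; intracellular ATP was read by CellTiter-Glo luminescence. AC50 values came from Hill-equation fits of qHTS concentration-response data.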

[17] = Cell Viability - LYMP1-002 - Assay at 40 hr (AID 994); details: LYMP1-002 lymphoblastoid cell viability; series mostly up to 92.2 µM; note: nearly all actives have a fitted effect of over 60% in size
Summary of the method: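 Human lymphoblastoid cells, 2500/well in complete medium, were preincubated 5 hr at 37 C, then exposed to compounds for 40 hr at 37 C. Intracellular ATP was read by CellTiter-Glo luminescence after 30 min at room temperature; AC50 from Hill-equation fits.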

[18] = qHTS assay for small molecule agonists of retinoid X receptor alpha signaling (AID 588544); details: HEK293T RXRa-UAS-bla, beta-lactamase reporter, 18 h; 530 nm emission
[19] = biological target: Tumor necrosis factor (Homo sapiens) (UniProt P01375); assay: qHTS assay to identify small molecules that stimulate Tumor Necrosis Factor-alpha (TNF-alpha) secretion (AID 651757; active = well fitted curve in the direction sought with a large enough effect in the signal ratio; the % refers to the signal ratio); details: Human cells, HTRF 665/615 ratio; series mostly up to 92.2 µM
Chain of Tumor necrosis factor (Homo sapiens) (P01375 whole entry, looked up): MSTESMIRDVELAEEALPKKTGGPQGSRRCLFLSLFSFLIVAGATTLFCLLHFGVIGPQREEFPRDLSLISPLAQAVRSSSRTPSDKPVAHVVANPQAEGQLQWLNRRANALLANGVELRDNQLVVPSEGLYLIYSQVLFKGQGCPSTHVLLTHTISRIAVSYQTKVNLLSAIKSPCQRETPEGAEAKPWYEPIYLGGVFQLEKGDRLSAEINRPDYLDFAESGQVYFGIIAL
Summary of the method: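 THP-1 cells were exposed to compounds for 17 hrs at 37 C, after which secreted TNF-alpha was measured by homogeneous HTRF (TR-FRET) using cryptate- and XL665-labeled anti-TNF-alpha antibodies, read after 3 hr at room temperature.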

[20] = qHTS assay for small molecule agonists of the antioxidant response element (ARE) signaling pathway measured by Nrf2-dependant transcriptional activity (AID 720636; active = well fitted curve in the direction sought with a large enough effect in the repeat runs; an effect the other way counts as inactive or inconclusive;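 note: HepG2 cells with an ARE-driven luciferase reporter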); details: ARE-luc HepG2, Nrf2 luciferase reporter, 16 h; series mostly up to 92.4 µM
Summary of the method: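 In HepG2 cells engineered with an Nrf2-responsive luciferase gene, ARE induction was quantified as luminescence after 16 hr compound treatment at 37 C.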

SMILES | Potency [1] | Potency [2] | activity change, negative = cytotoxicity [3] | Potency [4] | outcome [5] | outcome [6] | outcome [7] | Potency [8] | Potency [9] | outcome [10] | Potency [11] | Potency [12] | Potency [13] | Potency [14] | Potency [15] | Potency [16] | Potency [17] | max response [18] | outcome [19] | outcome [20]
ClC(Cl)=C(Cl)C(Cl)=C(Cl)Cl | > 92 µM (inactive) | > 92 µM (inactive) | -4.4% (inactive) | inactive | inactive | inactive | inactive | inactive | inactive | inactive | inactive | inactive | inactive | inactive | inactive | inactive | inactive | -9.28% and -8.5% | inactive | inactive
O=[N+]([O-])c1ccc(Cl)c(Cl)c1 | > 92 µM (inactive) | > 92 µM (inactive) | -3.37% (inactive) | inactive | inactive | inactive | inactive | inactive | inactive | inactive | inactive | inactive | inactive | inactive | inactive | inactive | inactive | 1.86% | inactive | inactive
N#CCCCl | > 92 µM (inactive) | > 92 µM (inactive) | -2.76% (inactive) and -3.85% (inactive) | inactive | inactive | inactive | inactive | inactive | inactive | inactive | inactive | inactive | inactive | inactive | inactive | inactive | inactive | 5.05% and -2.32% | inactive | inactive
CC(C)(C)OO | > 92 µM (inactive) | > 92 µM (inactive) | 1.33% (inactive) and -10.7% (inactive) | inactive | inactive | inactive | inactive | inactive | inactive | inactive | inactive | inactive | inactive | inactive | inactive | inactive | inactive | 4.87% and -13.2% | inactive | inactive
Brc1ccc(Oc2cc(Br)c(Br)cc2Br)c(Br)c1 |  |  | -86.7% (active) and -80.4% (active) | inactive | inactive | inactive | inactive | inactive | inactive | inactive | inactive | inactive | inactive | inactive | inactive | inactive | inactive |  | inactive | inactive
Brc1ccccc1 | > 92 µM (inactive) | > 92 µM (inactive) | -4.7% (inactive) | inactive | inactive | inactive | inactive | inactive | inactive | inactive | inactive | inactive | inactive | inactive | inactive | inactive | inactive | -12.9% and -10.7% | inactive | inactive
